Molecules are shown by their SMILES. Over roughly 2,300 compounds, “relative growth” has its median near 1; the lowest 2% begin near 0.046. Only a sample is shown.

The test system of this assay is E. coli BW25113. Nature of the assay: relative growth (fraction of control); higher = less inhibition. Particulars: 50 µM.
Consider `CNCC(O)c1ccc(O)c(O)c1.O=C(O)C(O)C(O)C(=O)O` (stereo not drawn), for which the relative growth was determined as 1.17.
`CCOC(=O)C(CCc1ccccc1)NC(C)C(=O)N1CCCC1C(=O)O.O=C(O)C=CC(=O)O` (stereo not drawn) yielded a relative growth of 1.07.
For `COCCCOc1cc(CC(CC(N)C(O)CC(C(=O)NCC(C)(C)C(N)=O)C(C)C)C(C)C)ccc1OC.O=C(O)C=CC(=O)O` (stereo not drawn) the value was 0.978.
`C#CCCCCCCCCCCCC(O)CC(O)CO.C=CCCCCCCCCCCCC(O)CC(O)CO` (stereo not drawn) gave a relative growth of 0.979.
On to `COc1ccc(CN(CCN(C)C)c2ccccn2)cc1.O=C(O)C=CC(=O)O`, for which the relative growth is 1.09.
As to `CN1CCC(=C2c3ccccc3CCc3sccc32)CC1.O=C(O)CC(O)C(=O)O`, the relative growth amounted to 1.07.
The result for `CC(C)=CCCC(C)C1CCC2(C)C3=C(CCC12C)C1(C)CCC(O)C(C)(C)C1CC3` (stereo not drawn) reads 0.918; that for `CCC1OC(=O)C(C)C(OC2CC(C)(OC)C(O)C(C)O2)C(C)C(OC2OC(C)CC(N(C)C)C2O)C(C)(O)CC(C)C(=O)C(C)C(O)C1(C)O` (stereo not drawn), 0.394.
In turn, `C[N+]1(CCCCC[N+]2(C)CCCC2)CCCC1.O=C([O-])C(O)C(O)C(=O)O.O=C([O-])C(O)C(O)C(=O)O` had a relative growth of 0.992.
Consider `OCC(O)C(O)C(O)CO` (stereo not drawn), for which the relative growth amounted to 0.987.
In turn, `CN(C)CCOC(C)(c1ccccc1)c1ccccn1.O=C(O)CCC(=O)O` (stereo not drawn) had a relative growth of 0.787.
Compound `CN(C)CCC(c1ccccc1)c1ccccn1.O=C(O)C=CC(=O)O` (stereo not drawn) gave a relative growth of 0.966.
Take `O=c1ccc2ccccc2o1`: the relative growth stood at 1.09.
`CN(C)CCOC(c1ccc(Cl)cc1)c1ccccn1.O=C(O)C=CC(=O)O` (stereo not drawn): the relative growth came to 0.986.
On to `NC(CO)(CO)CO.O=C(c1ccccc1)c1ccc2n1CCC2C(=O)O` (stereo not drawn), for which the relative growth amounted to 0.914.
Compound `CCN(CC)CCc1nc(-c2ccccc2)no1.O=C(O)CC(O)(CC(=O)O)C(=O)O` yielded a relative growth of 0.968.
Turning to `CC(C)NCC(O)COc1ccc(COCCOC(C)C)cc1.O=C(O)C=CC(=O)O` (stereo not drawn), the relative growth was found to be 1.04.
The compound `CN1CCCC1CCOC(C)(c1ccccc1)c1ccc(Cl)cc1.O=C(O)C=CC(=O)O` (stereo not drawn) showed a relative growth of 1.01.
Take `CN1CCCC1c1cccnc1.O=C(O)C(O)C(O)C(=O)O.O=C(O)C(O)C(O)C(=O)O` (stereo not drawn): the relative growth was 1.14.
On to `C[N+](C)(C)CCO.Cn1c(=O)c2[n-]cnc2n(C)c1=O`, for which the relative growth was found to be 1.06.
For `CN(C)CCOc1ccc(C(=C(CCCl)c2ccccc2)c2ccccc2)cc1.O=C(O)CC(O)(CC(=O)O)C(=O)O`, the relative growth was found to be 0.722.
Compound `Cc1c(OCC(F)(F)F)ccnc1CS(=O)c1nc2ccccc2[nH]1` (stereo not drawn) displayed a relative growth of 1.01.
The result for `NCC(O)c1ccc(O)c(O)c1.O=C(O)C(O)C(O)C(=O)O` (stereo not drawn) reads 1.12.
The result for `CN(C)CCC(c1ccc(Br)cc1)c1ccccn1.O=C(O)C=CC(=O)O` (stereo not drawn) reads 1.04; that for `COc1ccc2c3c1OC1CC(O)C=CC31CCN(C)C2` (stereo not drawn), 0.936.
`CN1CCCN=C1C=Cc1cccc(O)c1.O=C(O)c1cc2ccccc2c(Cc2c(O)c(C(=O)O)cc3ccccc23)c1O` had a relative growth of 1.1.
With `C=C1C2CCC3(C)C(c4ccoc4)OC(=O)CC13OC1CC(O)C(C)(C)C(CC(=O)OC)C12C` (stereo not drawn) [3alpha-HYDROXY-3-DEOXYANGOLENSIC ACID METHYL ESTER], the relative growth was 1.03.
For `OCC(O)C(O)CO` (stereo not drawn) the value was 0.882; for `Cl.NC(=O)CCC(N)C(=O)O` (stereo not drawn), 1.03; for `CCN(CCCc1ccccc1)CCCc1ccccc1.O=C(O)CC(O)(CC(=O)O)C(=O)O`, 0.881.
The compound `CN(C)CC(c1ccc(O)cc1)C1(O)CCCCC1.O=C(O)CCC(=O)O` (stereo not drawn) showed a relative growth of 1.14.
`CC1=C(C(=O)O)N2C(=O)C(NC(=O)C(N)c3ccccc3)C2SC1` (stereo not drawn) came in with a relative growth of 1.03.
Compound `O=C(O)C=CC(=O)O.OCCOCCN1CCN(C2=Nc3ccccc3Sc3ccccc32)CC1` yielded a relative growth of 0.3.
`CC1CC2C3CCC4=CC(=O)C=CC4(C)C3(F)C(O)CC2(C)C1(O)C(=O)CO` (stereo not drawn) had a relative growth of 0.933.
For `C1CCC(C(CC2CCCCN2)C2CCCCC2)CC1.O=C(O)C=CC(=O)O` (stereo not drawn), the relative growth was 0.52.
As to `CCN1CCCC1CNC(=O)c1cc(S(N)(=O)=O)ccc1OC` (stereo not drawn), the relative growth was found to be 1.04.
The result for `CC12CCC(CC1)C(C)(C)O2` reads 1.06; that for `Cc1ccccc1C(OCCN(C)C)c1ccccc1.O=C(O)CC(O)(CC(=O)O)C(=O)O` (stereo not drawn), 1.01.
Turning to `COCCCCC(=NOCCN)c1ccc(C(F)(F)F)cc1.O=C(O)C=CC(=O)O`, the relative growth stood at 0.949.
`Nc1nc(N)nc(-c2cc(Cl)ccc2Cl)n1.O=C(O)C=CC(=O)O`: the relative growth is 1.04.
For `CC(N)C(O)c1cccc(O)c1.O=C(O)C(O)C(O)C(=O)O` (stereo not drawn) the value was 0.957.
`Cc1ccc(S(=O)(=O)O)cc1.NC1CCN(c2nc3c(cc2F)c(=O)c(C(=O)O)cn3-c2ccc(F)cc2F)C1.O` (stereo not drawn) gave a relative growth of 0.0925.
Regarding `C=CC1=C(C)c2cc3[nH]c(cc4nc(cc5[nH]c(cc1n2)c(C)c5CCC(=O)O)C(CCC(=O)O)=C4C)c(C)c3C=C`, the relative growth came to 2.63.
Take `CNC(C)C1CCC(N)C(OC2C(N)CC(N)C(OC3OCC(C)(O)C(NC)C3O)C2O)O1.O=S(=O)(O)O` (stereo not drawn): the relative growth stood at 0.786.
`Cc1cc(C=Cc2ccc3cc(N(C)C)ccc3[n+]2C)c(C)n1-c1ccccc1.O=C([O-])c1cc2ccccc2c(Cc2c(O)c(C(=O)O)cc3ccccc23)c1O`: the relative growth was determined as 0.996.
`CC(C)Cc1ccc(C(C)C(=O)O)cc1` (stereo not drawn) registered a relative growth of 0.933.
For `CCN(CC)C(=O)N1CCN(C)CC1.O=C(O)CC(O)(CC(=O)O)C(=O)O` the value was 1.1.
As for `O=C(O)c1cc2ccccc2c(Cc2c(O)c(C(=O)O)cc3ccccc23)c1O.OCCOCCN1CCN(C(c2ccccc2)c2ccc(Cl)cc2)CC1`, the relative growth was 1.17.
As to `CC(CN(C)C)CN1c2ccccc2CCc2ccccc21.O=C(O)C=CC(=O)O` (stereo not drawn), the relative growth was 1.01.
Regarding `CCCCCCCCCCCCCCCC(=O)NCCO`, the relative growth came to 1.06.
`COC1C(C(=O)O)OC(C)C(O)C1O.COC1OC(C(=O)O)C(O)C(O)C1O` (stereo not drawn) [ALGINIC ACID [Mol Wt ~200,000; monomers shown]] showed a relative growth of 0.862.
`CN1CCC(=C2c3ccccc3CC(=O)c3sccc32)CC1.O=C(O)C=CC(=O)O` came in with a relative growth of 1.03.
`C=CC1CN2CCC1CC2C(O)c1ccnc2ccc(OC)cc12.O=C(O)C(O)C(O)C(O)C(O)CO` (stereo not drawn): the relative growth is 0.949.
As for `CC(=O)c1ccc2c(c1)N(CCCN(C)C)c1ccccc1S2.O=C(O)C=CC(=O)O`, the relative growth was 0.983.
On to `CC1OC(OC2C(O)CC(OC3C(O)CC(OC4CCC5(C)C(CCC6C5CC(O)C5(C)C(C7=CC(=O)OC7)CCC65O)C4)OC3C)OC2C)CC(O)C1O` (stereo not drawn), for which the relative growth was found to be 1.13.
For `Cl.Cl.O=C(O)COCCN1CCN(C(c2ccccc2)c2ccc(Cl)cc2)CC1` (stereo not drawn) the value was 0.982; for `C[N+](C)(C)CC(O)CC(=O)[O-]` (stereo not drawn), 0.989.
As to `CCOC(=O)C1=C(COCCN)NC(C)=C(C(=O)OC)C1c1ccccc1Cl.O=S(=O)(O)c1ccccc1` (stereo not drawn), the relative growth was found to be 0.929.
Turning to `COCCc1ccc(OCC(O)CNC(C)C)cc1.O=C(O)C(O)C(O)C(=O)O` (stereo not drawn), the relative growth came out at 1.17.
`COC1C(O)C(O)C(O)C(O)C1O` (stereo not drawn) registered a relative growth of 0.97.
With `COc1cccc2c1C(=O)c1c(O)c3c(c(O)c1C2=O)CC(O)(C(=O)CO)CC3OC1CC(N)C(O)C(C)O1` (stereo not drawn), the relative growth is 1.02.
`Cn1c(=O)c2[nH]cnc2n(C)c1=O` displayed a relative growth of 1.07.
In turn, `CN1CCC(=C2c3ccccc3Sc3ccccc32)CC1.O=C(O)C=CC(=O)O` registered a relative growth of 0.967.
Take `CC[N+](CC)(CC(=O)Nc1c(C)cccc1C)Cc1ccccc1.O=C([O-])c1ccccc1`: the relative growth was 1.01.
Compound `O=c1[nH]cc(F)c(=O)[nH]1` came in with a relative growth of 0.475.
The result for `COc1ccc(CC2c3cc(OC)c(OC)cc3CC[N+]2(C)CCC(=O)OCCCCCOC(=O)CC[N+]2(C)CCc3cc(OC)c(OC)cc3C2Cc2ccc(OC)c(OC)c2)cc1OC.O=S(=O)([O-])c1ccccc1.O=S(=O)([O-])c1ccccc1` (stereo not drawn) reads 0.995.
The compound `CCN(CC)CCOc1ccc(C(=C(Cl)c2ccccc2)c2ccccc2)cc1.O=C(O)CC(O)(CC(=O)O)C(=O)O` gave a relative growth of 0.86.
The result for `CCOC(=O)Nc1ccc(NCc2ccc(F)cc2)nc1N.O=C(O)C=CC(=O)O` reads 0.989; that for `Cc1cc2nc3c(=O)[nH]c(=O)nc-3n(CC(O)C(O)C(O)COP(=O)([O-])O)c2cc1C.[Na+]` (stereo not drawn), 0.981.
As to `CCC(C)C1OC2(CCC1C)CC1CC(CC=C(C)C(OC3CC(OC)C(OC4CC(OC)C(O)C(C)O4)C(C)O3)C(C)C=CC=C3COC4C(O)C(C)=CC(C(=O)O1)C34O)O2` (stereo not drawn), the relative growth was determined as 0.874.
On to `CN(C)CCOC(c1ccccc1)c1ccccc1.Cn1c(=O)c2[nH]c(Cl)nc2n(C)c1=O`, for which the relative growth came out at 0.0491.
On to `Cn1c(=O)cc(N2CCCC(N)C2)n(Cc2ccccc2C#N)c1=O.O=C(O)c1ccccc1` (stereo not drawn), for which the relative growth came to 1.05.
On to `O.OCC(O)C(O)C(OC1OC(CO)C(O)C(O)C1O)C(O)CO` (stereo not drawn), for which the relative growth came out at 0.993.
`CC12CCC3c4ccc(O)cc4CCC3C1CC(O)C2O` (stereo not drawn) showed a relative growth of 1.07.
The result for `CC(CN(C)C)CN1c2ccccc2Sc2ccccc21.O=C(O)C(O)C(O)C(=O)O` (stereo not drawn) reads 0.971; that for `CC(=O)NCC(=O)O.CC(=O)NCC(=O)O.N=C(N)c1ccc(N=NNc2ccc(C(=N)N)cc2)cc1`, 1.01.
In the case of `CCOCC(O)COc1ccc(NC(=O)CC[S+](C)C)cc1.Cc1ccc(S(=O)(=O)[O-])cc1` (stereo not drawn), the relative growth stood at 1.09.
Consider `O=C(O)CC(O)(CC(=O)O)C(=O)O`, for which the relative growth was found to be 1.02.
In the case of `CN(CCOc1ccc(CC2SC(=O)NC2=O)cc1)c1ccccn1.O=C(O)C=CC(=O)O` (stereo not drawn), the relative growth amounted to 0.921.
The result for `CC(C)C(=O)Oc1ccc(CO)cc1C(CCN(C(C)C)C(C)C)c1ccccc1.O=C(O)C=CC(=O)O` (stereo not drawn) reads 0.804.
For `C[n+]1cc2c3c(ccc2c2ccc4cc5c(cc4c21)OCO5)OCO3.[Cl-]`, the relative growth came to 0.639.
In turn, `CC(CCC(=O)O)C1CCC2C3C(O)CC4CC(O)CCC4(C)C3CCC12C` (stereo not drawn) came in with a relative growth of 0.976.
For `CCOCCn1c(N2CCCN(C)CC2)nc2ccccc21.O=C(O)C=CC(=O)O.O=C(O)C=CC(=O)O` the value was 1.11; for `NCC1OC(OC2C(N)CC(N)C(OC3OC(CO)C(O)C(N)C3O)C2O)C(O)C(O)C1O.O=S(=O)(O)O` (stereo not drawn), 0.935.
The result for `CC(C)(C)NCC(O)COc1nsnc1N1CCOCC1.O=C(O)C=CC(=O)O` (stereo not drawn) reads 0.974.
In turn, `CCCc1nn(C)c2c(=O)[nH]c(-c3cc(S(=O)(=O)N4CCN(C)CC4)ccc3OCC)nc12.O=C(O)CC(O)(CC(=O)O)C(=O)O` came in with a relative growth of 0.963.
On to `C[N+](C)(CCOc1ccccc1)Cc1ccccc1.O=C([O-])c1cc2ccccc2cc1O`, for which the relative growth turned out to be 0.93.
`COc1cccc2c1C(=O)c1c(O)c3c(c(O)c1C2=O)CC(O)(C(=O)CO)CC3OC1CC(N)C(O)C(C)O1.Cl` (stereo not drawn) showed a relative growth of 1.02.

The values above are taken from published antibiotic growth screens (doi:10.1016/j.cell.2020.01.021).
